# Bioassay records: PubChem BioAssay, National Center for Advancing Translational Sciences (NCATS)
# D3 ag – qHTS of D3 Dopamine Receptor Agonist: qHTS; D(3) dopamine receptor (Homo sapiens), P35462; D3R DiscoveRx beta-arrestin cells, luminescence, 90 min; max activation, %; actives 0.58% (n = 410,000); in the data active = max activation above about 30%; also: 0% is about no effect
#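 Agonist mode: compounds and dopamine controls were applied to plated cells for 90 min at 37 degrees C after an overnight attachment at 1500 cells/well. Luminescent read-out followed 30 - 60 minutes at room temperature with DiscoveRx detection reagent.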
# D3 antag – qHTS of D3 Dopamine Receptor Antagonist: qHTS. D(3) dopamine receptor (Homo sapiens), P35462. D3R cells, DiscoveRx beta-arrestin luminescence, antagonist mode; hits give low values. max response, negative = inhibition, %. actives 2.5% (n = 360,000). AID 652054, 2013; in the data active = max response below about -50%; inconclusive = no clear call, values can overlap the other calls; also: % is scaled to controls: 0 for no effect and ±100 for the full control effect
#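 Cells expressing the human receptor were seeded at 1500 cells/well, incubated overnight at 37 degrees C in 5% CO2, then exposed to library compounds with dopamine controls for 90 minutes at 37 degrees C before luminescent detection.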
# D1 potentiator – Potentiators of Human D1 Dopamine Receptor: qHTS. HEK293 TREx D1 cells, calcium flux, dopamine EC20 potentiation. potentiation, % at 10 µM. actives 0.036% (n = 360,000). AID 504651, 2011; in the data active = potentiation above about 30%; also: 0% is about no effect
# Target sequence (P21728 whole entry, looked up): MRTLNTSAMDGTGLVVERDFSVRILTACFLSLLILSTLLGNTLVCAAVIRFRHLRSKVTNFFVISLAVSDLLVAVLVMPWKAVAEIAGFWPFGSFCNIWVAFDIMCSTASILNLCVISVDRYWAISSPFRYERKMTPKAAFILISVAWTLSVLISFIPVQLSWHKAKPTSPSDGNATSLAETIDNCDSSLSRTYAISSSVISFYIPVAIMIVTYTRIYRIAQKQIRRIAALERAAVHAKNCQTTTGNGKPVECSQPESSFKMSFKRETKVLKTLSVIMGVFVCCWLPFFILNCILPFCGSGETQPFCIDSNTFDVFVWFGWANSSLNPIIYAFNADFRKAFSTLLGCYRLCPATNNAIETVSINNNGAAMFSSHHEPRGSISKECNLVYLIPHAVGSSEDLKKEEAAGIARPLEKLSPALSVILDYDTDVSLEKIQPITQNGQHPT
# D1 antag – Antagonist of Human D 1 Dopamine Receptor: qHTS | D(1A) dopamine receptor (Homo sapiens), P21728 | activity change, negative = inhibition, % at 10 µM | actives 3.2% (n = 360,000) | AID 504652, 2011 | HEK293 TREx D1 cells, calcium flux, dopamine EC80; hits give low values; in the data active = activity change below about -30%; also: % is scaled to controls: 0 for no effect and ±100 for the full control effect
#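 Tetracycline-induced HEK293 Trex D1 cells, force-coupled to calcium, dye-loaded; compounds added and read 180 s, then EC80 dopamine added and calcium flux tracked kinetically another 180 s.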
# D1 ag – Allosteric Agonists of the Human D1 Dopamine Receptor: qHTS; D(1A) dopamine receptor (Homo sapiens), P21728; HEK293 T-REx D1 cells, calcium flux, agonist mode; activation, % at 2 µM; actives 1% (n = 360,000); in the data active = activation above about 30%; also: 0% is about no effect
#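 Inducible HEK293 T-REx D1 cells, force-coupled to calcium signalling, were plated at 4000 cells/well with tetracycline and held overnight at 30 C. After no-wash calcium dye loading, compound-evoked calcium rise over 180 s flagged agonists.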
# An asterisk follows results filed as active; ? = inconclusive; · = not tested or not shown. Sampled rows, rich in hits. Any-hit rate of the full collection: about 6%.
SMILES,D3 ag,D3 antag,D1 potentiator,D1 antag,D1 ag
COCCN(C(=O)CCC(=O)Nc1nccs1)C(C(=O)NC(C)(C)C)c1ccc(F)cc1 (centres undefined),7,9,-3,10,4
O=C(c1ccc2nc[nH]c2c1)N1CCN(c2ncc(C(F)(F)F)cc2Cl)CC1,7,11,-3,16,7
CC(C)CNc1ncnc2c1ncn2[C@H]1CN(Cc2cccs2)C[C@@H](CO)O1,-8,-6,·,·,·
Cc1oc(-c2ccccc2Cl)nc1CN1CCCC1c1ccc(F)cc1 (centres undefined),-10,-9,-6,15,4
N=c1n(CCN2CCCCC2)c2ccccc2n1CC(O)COc1ccc(Cl)cc1Cl (centres undefined),-18,·,-3,1,195*
COc1ccc(NC(=O)CSc2oc(-c3cccs3)nc2S(=O)(=O)c2ccc(C)cc2)c(OC)c1,8,·,0,11,1
NC(=O)c1cccc(-c2ccnc3c2CC(C(=O)NCCc2ccccc2)O3)c1 (centres undefined),-1,2,·,·,·
CN1C(=O)C[C@@H](C(=O)N[C@@H](Cc2cnc[nH]2)C(=O)N2CCC[C@H]2C(N)=O)NC1=O,5,·,·,·,·
CCCCNC(=S)Nc1ccc(Cl)cc1,-7,17,3,-33*,10
O=[N+]([O-])c1ccc(O)c(/C=N/Nc2nn[nH]n2)c1,-11,?,3,5,1
COc1ccc(NS(=O)(=O)c2cc(-c3onc(C)c3C)ccc2C)c(OC)c1,-15,·,2,7,1
Cc1ccc(C(=O)NC(=S)N2CCN(c3ccccc3F)CC2)cc1,-5,7,-4,-42*,1
CNC(=S)N(C)/N=C1/C(=O)N(Cc2c(Cl)cccc2Cl)c2ccccc21,5,19,-4,-34*,6
Cc1ccc(CNCc2cc(Cl)ccc2O)cc1,-50,?,0,2,60*
CN(Cc1ccc(Cl)c(Cl)c1)C(C(=O)NCc1ccccc1)c1ccc(C(F)(F)F)cc1 (centres undefined),-3,7,·,·,·
CC(C)NC(=O)CN1CCN(c2ncccn2)CC1,6,-54*,-2,-1,6
COc1ccccc1C(=O)O[C@H]1[C@H](Cc2ccccc2)NS(=O)(=O)[C@H]2C[C@@H]3C=C[C@]12O3,0,-3,-3,·,-2
Cc1ccccc1NC(=O)N1CCc2cc(S(=O)(=O)N3CCC(C)CC3)ccc21,5,·,-4,-20,0
CN1CCC=C(C(=O)N2c3ccccc3Sc3ccc(Cl)cc32)C1,-11,-3,-9,2,6
Cc1ccc(-n2nc3c(=O)n(CCCC(=O)NCCc4ccccc4)nc(C)c3c2C)cc1,-9,-14,1,4,4
CN(c1ccccc1)S(=O)(=O)c1ccc(NC(=O)c2nc(S(C)(=O)=O)ncc2Cl)cc1,-22,-108*,-10,-47*,2
Cc1nonc1OCCN1CCN(c2ccccc2[N+](=O)[O-])CC1,-9,-58*,-2,-19,4
COc1ccc(C2(C)NC(=O)N(CC(=O)c3cc(C)n(C4CC4)c3C)C2=O)cc1 (centres undefined),-5,-8,-3,-9,64*
CCc1c(C)sc(NC(=O)c2cc(C3CC3)on2)c1C#N,-2,5,-3,-37*,0
COc1ccc(C(=O)NCC(=O)OC(C(=O)Nc2cc(C(F)(F)F)ccc2Cl)c2ccccc2)cc1OC (centres undefined),·,·,-1,-16,5
SMILES,D3 ag,D3 antag,D1 potentiator,D1 antag,D1 ag
CC(=O)NCCN=C(C)c1sc2ccccc2c1O,-1,-4,-7,6,2
Cc1ccc(-n2nc(CO)c(C(=O)NCc3cccnc3)n2)cc1C,-32,·,-3,-25,0
CCn1c(=O)c([N+](=O)[O-])c(NCCN(C)C)c2ccccc21,-22,-59*,-8,-13,-1
CC1CCCC/C1=N\Nc1ccc(S(N)(=O)=O)cc1[N+](=O)[O-] (centres undefined),0,15,-3,-30*,6
COCCCNC(=O)c1cn(CC(C)C)c(=O)c2c1c1ccccc1n2C,-12,-6,-1,-8,-3
COc1ccc(-c2ccoc2)cc1[C@H]1[C@H]2C=CC[C@@H](C)[C@@H]2C(=O)N1Cc1ccccc1,-45,-56*,0,22,6
c1ccc(CN2CCN(C(c3ccccc3)c3ccccc3)CC2)cc1,-11,-70*,-6,5,4
C/C(=N\Nc1cc(N2CCOCC2)nc(C)n1)c1ccc(F)cc1,2,-5,1,7,1
Cc1c(NC(=O)Cn2[nH]c(=O)c3ccccc3c2=O)c(=O)n(-c2ccccc2)n1C,1,-52*,-5,7,3
O=S(=O)(/N=C(/Nc1cccc2ccccc12)c1ccc(F)cc1)c1ccccc1,-1,-10,3,15,1
Cc1ccc(-c2nc3cc(NC(=O)C(C)C)ccc3o2)cc1,-3,14,8,16,-2
CCC1Nc2ncnc(N3CCN(c4ccccn4)CC3)c2N(Cc2ccc(Br)cc2)C1=O (centres undefined),-96,-142*,·,·,·
COC(=O)c1cc2c(C)c(C)c3ccccn3c-2c1C(=O)OC,4,-52*,-3,-5,8
Cc1cc(C)n(-c2nnc(Nc3ccc(C)c(Cl)c3)c3ccccc23)n1,-10,·,-6,-40*,1
CCCCC(=O)Nc1ccc2c(c1)nc(CCN1CCN(c3ccccn3)CC1)n2C,44*,-28,-5,-6,4
COc1ccc(CC(=O)Oc2ccc(C)cc2C)cc1,-3,-3,-7,-23,13
O=C(Cn1ncc(Cl)c(Cl)c1=O)NC1CCCCC1,1,-15,-11,-37*,2
COc1cc(NC(=O)Cn2c(SCc3ccc(F)cc3)nc3cccnc32)cc(OC)c1,-3,·,-4,-3,15
Cc1ccc(CN2CCN(C3CCNCC3)C(=O)C2=O)cc1,-27,·,0,9,-2
CCOC(=O)CN1C(=O)S/C(=C/c2ccc(N3CCCCC3)o2)C1=O,-1,15,-2,11,55*
CN(C(=O)COc1ccc(C(C)(C)C)cc1)C1CCS(=O)(=O)C1 (centres undefined),-6,-64*,11,-3,3
O=C(OCn1nnc2ccccc2c1=O)c1ccc(F)c(S(=O)(=O)N2CCOCC2)c1,-1,-4,·,·,·
Cc1cc(SCC(=O)NCc2ccc(F)cc2)nc(=O)[nH]1,-17,·,2,·,1
Cc1ccc(C(=O)COC(=O)c2ccncc2)cc1[N+](=O)[O-],-6,-92*,-2,3,4
